Only some compounds are listed: those with a hit (about 7.5% of all), similar ones and a draw of the others.
NPC1 promoter act: activates the NPC1 promoter. Potency, µM (doses to about 9.22 µM), for inactives: at the top dose activation, most hits filed as activators. hit rate 2.4% among 320,000. Huh7 NPC1 promoter luciferase reporter, 24 h; note: % of control where 0% means no effect; nearly all actives have a fitted effect of over 60% in size
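Huh7 reporter cells (NPC1 promoter driving luciferase) are dosed with compound for 24 h at 37 °C, 5% CO2; luciferase detection reagent is then added and luminescence measured after 10 min at ambient temperature.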
ELG1 genotox: genotoxicity induction in ELG1-luciferase HEK293T cells; HEK293T ELG1-luciferase reporter, luminescence, 16 h; Potency, µM (titrated, usually from 46 µM), inactives show top-dose activity change, positive = activation, actives largely listed as activators; hit rate 1.3% among 330,000; note: % of control where 0% means no effect; nearly all actives have a fitted effect of over 60% in size
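Genotoxicity was scored as increased ELG1-luciferase reporter signal, measured by ONE-Glo luminescence (30 min, room temperature). Compound or vehicle exposure of the HEK293T reporter cells lasted 16 hr at 37°C.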
KinaseGlo FLuc: counter-screen: inhibitors of Kinase-Glo firefly luciferase. Q27757. Kinase-Glo luciferase, ATP luminescence, 8 min. Potency, µM (doses to about 38.3 µM), for the others: top-dose activity change, negative = inhibition, most hits filed as inhibitors. hit rate 0.28% among 200,000; note: % is set by controls: 0 for no effect and ±100 for the full control effect; nearly all actives have a fitted effect of over 60% in size
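Light output from Kinase-Glo luciferase with luciferin and 10 uM ATP in 50 mM imidazole pH 7.2, KCl, MgCl2, Tween 20, BSA; compound pin-delivered, 8-min ambient incubation, then luminescence read.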
SMN2 splice up: enhancers of SMN2 splice variant expression. HEK293 SMN2-luciferase splicing reporter, luminescence, 30-36 h. Potency, µM (top dose mostly 46.1 µM), for the others: at the top dose activity change, positive = activation, actives largely listed as activators. hit rate 2.8% among 210,000. AID 1458; note: % of control where 0% means no effect; nearly all actives have a fitted effect of over 55% in size
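HEK293 cells carry an SMN2 […]–luciferase reporter in which exon 7 inclusion puts luciferase in frame. Cells were plated 10-12 h before compound addition, then incubated 30-36 h at 37C. ONE-Glo luminescence was read; sodium butyrate at 4.5 mM final served as control.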
Rab9 prom act: activators of Rab9 promoter. AID 485297. hit rate 2.8% among 320,000. Huh7 Rab9 promoter-luciferase reporter, luminescence, 24 h. Potency, µM (doses to about 9.22 µM), inactives show at the highest dose activation, negative = inhibition, usual class: activators; note: % of control where 0% means no effect; nearly all actives have a fitted effect of over 60% in size
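Cell-based reporter: Huh7 stable for Rab9 promoter-driven luciferase, plated in reduced-serum medium with 10% FBS at 1500 cells/well, compound-treated 24 h at 37 °C, luminescence read after 10 min reagent.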
FLuc counter: counter-screen for miR-21 project: firefly luciferase inhibitors or activators; purified FLuc, Km substrates, luminescence inhibition; hit rate 6.9% among 360,000; AID 588342; Potency, µM (series often up to 57.5 µM), for inactives: at the highest dose activity change, negative = inhibition, actives largely listed as inhibitors; P08659;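 note: plate controls were vehicle for no effect and reference inhibitor for full effect; nearly all actives have a fitted effect of over 55% in size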
Target sequence (P08659 whole entry, looked up): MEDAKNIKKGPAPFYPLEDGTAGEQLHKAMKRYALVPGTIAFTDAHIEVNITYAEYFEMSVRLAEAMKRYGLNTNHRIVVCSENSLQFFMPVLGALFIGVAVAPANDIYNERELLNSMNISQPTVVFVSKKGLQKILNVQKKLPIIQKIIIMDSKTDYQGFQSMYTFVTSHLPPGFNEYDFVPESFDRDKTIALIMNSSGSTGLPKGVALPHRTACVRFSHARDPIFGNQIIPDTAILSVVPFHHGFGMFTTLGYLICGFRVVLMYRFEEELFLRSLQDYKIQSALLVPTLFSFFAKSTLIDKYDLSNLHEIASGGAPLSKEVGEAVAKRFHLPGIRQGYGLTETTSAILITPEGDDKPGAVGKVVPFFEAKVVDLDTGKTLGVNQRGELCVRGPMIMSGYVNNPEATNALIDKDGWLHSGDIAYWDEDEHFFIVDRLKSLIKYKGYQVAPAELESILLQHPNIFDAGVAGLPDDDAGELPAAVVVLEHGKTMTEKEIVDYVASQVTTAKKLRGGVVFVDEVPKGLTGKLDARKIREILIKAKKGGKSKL
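Biochemical qHTS of compounds, final roughly 60 µM downward over six points, against 10 nM purified firefly luciferase using Km concentrations of substrates (10 uM D-luciferin, 10 uM ATP) in Tris acetate pH 7.5 buffer; luminescence output.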
Numbers without * were called inactive; ? = inconclusive; · = no result shown; [ ] = dose if it differs, or a comment. Calls come from the whole dose curve; as a rule, active = well fitted curve in the direction sought with a large enough effect; inconclusive = small, poorly fitted or top-dose-only effect, or another doubt; inactive = no such curve, though single readings can be large; an effect the other way counts as inactive or inconclusive. Potency is the fitted concentration of half-maximal effect.

SMILES	NPC1 promoter act	ELG1 genotox	KinaseGlo FLuc	SMN2 splice up	Rab9 prom act	FLuc counter
O=C(Nc1nc2ccccc2[nH]1)c1cccc(S(=O)(=O)N2CCOCC2)c1	18.9%	-4.7%	-4.7%	22.4%	12.7%	?
O=C(C1CCN(S(=O)(=O)c2cccc3nonc23)CC1)N1CCN(c2ccc(F)cc2)CC1	·	·	·	-13.0%	·	-0.1%
CC(C)=NNc1nc(-c2ccccc2)cs1	15.6%	?	-10.5%	-16.6%	12.3%	19µM*
Cc1nnc(SCC(=O)Nc2sc3c(c2C#N)CCCCC3)n1N	25.8%	?	-4.7%	16.9%	18.7%	21.3µM*
Fc1c(F)c(F)c(N=Cc2ccc3ncccc3c2)c(F)c1F	-3.8%	8.4%	-3.1%	-27.7%	-1.5%	6.75µM*
COc1cccc(NC(=O)CSc2nc3ccccc3nc2N2CCOCC2)c1	-4.5%	-4.6%	·	3.98µM*	7.2%	-14.7%
O=C(Nc1ccc(F)cc1F)c1ccc2ncsc2c1	2.51µM*	13.3%[9.26 µM]	·	·	3.98µM*	26.9µM*
Cc1ccc(C(=O)O)cc1-c1ccc(/C=C2\SC(=O)N(CC(=O)Nc3ccccc3)C2=O)o1	-0.1%	-1.7%	1.8%	-3.4%	-0.9%	?
CCOc1ccc(C2C(C(N)=O)=C(C)Nc3nc(-c4ccc(OC)cc4)nn32)cc1 (stereo not drawn)	·	·	·	-2.8%	·	?
c1ccc(CCSc2ncnc3nc[nH]c23)cc1	?	6.8%	-2.3%	-6.7%	?	15.1µM*
CCCCCC/C=N/Nc1nnc(Cc2ccccc2)c(=O)[nH]1	-5.2%	-2.9%	·	·	-4.1%	0.7%
Cc1nnc(NC(=O)c2ccc(Br)cc2)s1	?	?	-4.9%	?	3.16µM*	2.69µM*
Cc1cccc(NC(=O)c2c(NC(=O)c3ccco3)sc3c2CCC(C)C3)c1 (stereo not drawn)	·	·	·	-16.8%	·	3.8%
CSc1ccc(CCNC(=O)CCc2nnc3ccc(N4CCC5(CC4)OCCO5)nn23)cc1	-2.4%	-4.3%	·	·	0.9%	-8.3%
CC(C)CCN1C(=O)c2ccccc2C1C(=O)NCc1cccnc1 (stereo not drawn)	0.9%	1.1%	1.3%	-13.3%	-4.1%	0.8%
O=C(Nc1ccc2sccc2c1)c1ccc(Cl)s1	1.41µM*	1.46µM*	-4.8%	7.08µM*	1µM*	0.675µM*
CCCc1ccc(-c2cc(C(=O)NN3CCOCC3)c3ccccc3n2)cc1	?	7.6%	-5.7%	?	?	1.69µM*
COc1ccccc1CNC(=O)Cn1c(=O)c2cccn2c2cccnc21	3.4%	-1.5%	·	·	9.1%	-2.1%
Cc1ccc(-n2nc3c(=O)n(C(C)C(=O)NCc4ccc(OC(C)C)cc4)nc(C)c3c2C)cc1 (stereo not drawn)	·	·	·	·	·	-15.7%
Cc1cc(=O)[nH]c(N/N=C/c2ccc(F)cc2)n1	15.8%	7.1%	·	·	23.4%	?
O=C(Nc1ccc(Br)c(Cl)c1)c1ccco1	?	20.6µM*	-7.7%	?	3.55µM*	21.3µM*
CCOc1ccc(NC(=O)c2c(C)nn(-c3ccc(F)cc3)c2-n2cccc2)cc1	·	·	·	·	·	-1.3%
Cc1ccc(O)c(C(=O)c2cnc3c(c2)c(C)nn3-c2ccccc2)c1	-1.5%	-4.3%	6.3%	4.9%	0.6%	-1.3%
O=C(CSc1nnc(COc2ccccc2Cl)o1)Nc1ccccc1	-2.0%	0.9%	·	·	-3.5%	?
COc1ccc(C(=O)N2CCC(n3c(C)nc4cc(F)ccc43)CC2)cc1	-1.0%	2.4%	-2.4%	-57.3%	-3.7%	2.4%
SMILES	NPC1 promoter act	ELG1 genotox	KinaseGlo FLuc	SMN2 splice up	Rab9 prom act	FLuc counter
COc1cc(NC(=O)c2csc3c2CCCC3)ncn1	3.55µM*	4.11µM*	-4.2%	12.6µM*	3.55µM*	3.38µM*
COc1cc(-c2nc3cnccn3c2Nc2ccccc2)ccc1O	-6.5%	5.9%	3.5%	14.1µM*	-7.2%	-9.0%
O=C(Nc1nccs1)c1cncc(Br)c1	?	7.2%	-4.1%	11.2µM*	3.98µM*	?
COc1cc(NC(=S)NCc2ccc(S(N)(=O)=O)cc2)c(OC)cc1Cl	0.6%	-2.8%	7.4%	-6.4%	1.5%	3.4%
O=C(N/N=C/c1cccc(F)c1)c1csc2c1CCCC2	1µM*	?	-0.7%	14.1µM*	1.26µM*	4.78µM*
CCSc1nc(N)nc(-c2cccs2)c1C#N	25.7%	20.6µM*	-1.3%	?	23.3%	?
CCCc1nn2c(=O)cc(COC(=O)c3cccs3)nc2s1	·	·	·	·	·	26.9µM*
COc1nc(N)nc(NC23CC4CC(CC(C4)C2)C3)n1	7.1%	?	-2.7%	27.6%	4.6%	5.36µM*
CC1CCN(c2ccc(-c3ccc(NC(=O)C(F)(F)F)cc3)nn2)CC1	0.126µM*	0.731µM*	·	·	0.501µM*	?
Cc1nc(-c2coc3cc(OCC(=O)O)ccc3c2=O)cs1	-4.9%	-9.0%	?	-6.2%	-10.0%	1.9µM*
Cc1nc2cc(NC(=O)NCCC3=CCCCC3)ccc2o1	3.98µM*	14.6µM*	-0.2%	·	3.55µM*	12µM*
NC(N)=Nc1nc(C2COc3ccccc3O2)cs1 (stereo not drawn)	1.58µM*	?	1.5%	4.47µM*	1.26µM*	3.38µM*
CCCN(CCC)C(=O)c1cc2c(=O)n3cccc(C)c3nc2n1C	·	·	·	·	·	-0.5%
O=C(COc1ccc(Br)cc1F)Nc1nnc(C2CC2)s1	·	1.4%	·	·	·	·
Cc1ccc2nc(/C(C#N)=C/c3ccc(O)c(O)c3)[nH]c2c1	-1.1%	?	·	·	?	19µM*
CCOc1cccc(C(=O)Nc2ccc(N(CC)CC)cc2)c1	15.0%	?	-2.8%	22.9%	7.3%	13.5µM*
Clc1ccc2nc(N3CCN(c4ccccc4)CC3)sc2c1	1.41µM*	?	-1.8%	3.16µM*	0.891µM*	0.601µM*
C(/CCc1ccccc1)=N\Nc1nc2ccccc2[nH]1	14.1%	?	-6.1%	9.4%	21.6%	2.13µM*
O=C(N/N=C/c1cccc([N+](=O)[O-])c1)C1COc2ccccc2O1 (stereo not drawn)	-0.2%	0.9%	·	·	1.1%	-1.1%
N#C/C(=N\O)c1nc2ccccc2[nH]1	1.8%	1.2%	-1.6%	-21.0%	0.0%	?
CC1CCCN(C(=O)CNC(=O)c2cccs2)C1 (stereo not drawn)	3.98µM*	21.8%	·	·	?	?
COc1ccc(-n2c(C)cc(/C=C3\C(=N)N4N=C(CC(=O)N5CCOCC5)SC4=NC3=O)c2C)c(OC)c1	-2.2%	5.0%	·	·	-10.0%	?
COc1ccccc1-n1cnnc1SCC(=O)c1cc(C)n(Cc2cccs2)c1C	16.1%	13.6%	-5.4%	0.8%	13.4%	19µM*
